Laboratory results as given in PubChem BioAssay (NCATS).
Unmarked numbers belong to inactive results. Results filed as inconclusive are left out. A call without a number means that no potency is given here. Active and inactive are the calls of the source. Unless noted, calls follow the shape of the dose curve; as a rule, active = well fitted curve in the direction sought with a large enough effect; inconclusive = small, poorly fitted or top-dose-only effect, or another doubt; inactive = no such curve, though single readings can be large; an effect the other way counts as inactive or inconclusive.

Key:
[1] = P-glycoprotein substrates identified in KB-8-5-11 adenocarcinoma cell line, qHTS therapeutic library screen (AID 1346987); also: nearly all actives have a fitted effect of over 65% in size
In short: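 In this qHTS, P-gp-rich KB-8-5-11 cells received library compounds across a concentration range. Viability was quantified by luminescence after 72 h at 37 degree C.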

[2] = NS1 protein of Zika virus - qHTS assay to identify small molecule inhibitors in human HEK 293 cells (AID 1347053); also: nearly all actives have a fitted effect of over 55% in size; also: potency is read from the fitted curve at half-maximal effect
In short: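 TR-FRET signal from two anti-ZIKV NS1 antibodies quantified NS1 in HEK 293 cells 24 h after MR766 infection at MOI = 0.5; compounds were added 1 h before virus. Uninfected cells and infected cells defined the NS1 normalization range.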

[3] = qHTS of pediatric cancer cell lines to identify multiple opportunities for drug repurposing: Primary screen for TC32 cells (AID 1347089); also: nearly all actives have a fitted effect of over 60% in size
In short: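 Luminescent ATP read-out (CellTiter-Glo) of metabolically active TC32 cells after 48 h exposure. Concentration-response curves came from 11-point (MIPE, 0.78 nM–46 µM) or 8-point (NPC, 0.59 nM–46 µM) primary titrations; follow-up used 11 points.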

[4] = qHTS of pediatric cancer cell lines to identify multiple opportunities for drug repurposing: Primary screen for BT-37 cells (AID 1347094); also: series mostly up to about 57 µM
In short: (§1)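 Phenotypic viability qHTS, 48 h compound exposure, CellTiter-Glo luminescence read-out; multi-concentration dosing so that potency and efficacy derive directly from the primary screen's curves.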

[5] = qHTS of pediatric cancer cell lines to identify multiple opportunities for drug repurposing: Primary screen for NB-EBc1 cells (AID 1347095)
In short: as §1

[6] = qHTS of pediatric cancer cell lines to identify multiple opportunities for drug repurposing: Primary screen for U-2 OS cells (AID 1347096); also: nearly all actives have a fitted effect of over 50% in size; also: potency is read from the fitted curve at half-maximal effect
In short: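 Cells (500-1,000/well) rested 5 h, then received compounds for 48 h; metabolically active cells were measured by CellTiter-Glo luminescence. Final concentrations spanned up to 46 µM (MIPE, 11-point) or 0.59 nM-46 µM (NPC, 8-point) in primary screens, 11-point in follow-ups.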

[7] = qHTS of pediatric cancer cell lines to identify multiple opportunities for drug repurposing: Primary screen for SJ-GBM2 cells (AID 1347091); also: potency is read from the fitted curve at half-maximal effect
In short: (§2)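 Cell viability, CellTiter-Glo luminescence; 500-1,000 cells/well, 8- or 11-point titration, 48 h compound exposure at 37 degrees C, 5% CO2. Controls: DMSO neutral, bortezomib 2.3 µM final as positive.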

[8] = qHTS of pediatric cancer cell lines to identify multiple opportunities for drug repurposing: Primary screen for A673 cells (AID 1347092); also: nearly all actives have a fitted effect of over 45% in size; also: potency is read from the fitted curve at half-maximal effect
In short: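 Cell viability of A673 measured by CellTiter-Glo ATP luminescence after 48 hours compound exposure. Dilution series spanned 0.78 nM to 46 µM (MIPE, 11-point) or 0.59 nM to 46 µM (NPC, 8-point); bortezomib 2.3 uM positive control.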

[9] = qHTS of pediatric cancer cell lines to identify multiple opportunities for drug repurposing: Primary screen for SK-N-MC cells (AID 1347093); also: potency is read from the fitted curve at half-maximal effect; as to activity change, negative = cytotoxic: series mostly up to about 46 µM
In short: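 Metabolically active cells were quantified by ATP-dependent luminescence (CellTiter-Glo, 15 min at room temperature) following 48 h treatment. Cells had been plated at 500-1,000 per well and settled for 5 h beforehand.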

[10] = qHTS of pediatric cancer cell lines to identify multiple opportunities for drug repurposing: Primary screen for DAOY cells (AID 1347090); also: series mostly up to about 46 µM; nearly all actives have a fitted effect of over 55% in size
In short: as §2

[11] = target: Atrial natriuretic peptide receptor 1 (Homo sapiens) (UniProt P16066); assay: Natriuretic polypeptide receptor (hNpr1) antagonism - Pilot screen (AID 1347049; calls by dose curve;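 also: HEK293 cells with hNpr1 and GloSensor cGMP luciferase stimulated by 0.1 nM hNppA; agonist-evoked cGMP luminescence read 20 min after hNppA addition; series mostly up to about 58 µM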)
In short: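 Receptor antagonism read as cGMP-dependent luminescence in hNpr1/pGS-40F HEK293 cells: pre-read after 30 min compound exposure, post-read 20 min after hNppA agonist at 0.1 nM final, all at room temperature, protected from light; A-71915 titration as control.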

[12] = target: Atrial natriuretic peptide receptor 2 (Homo sapiens) (UniProt P20594); assay: Natriuretic polypeptide receptor (hNpr2) antagonism - Pilot subtype selectivity assay (AID 1347050; calls by dose curve; also: potency is read from the fitted curve at half-maximal effect)
In short: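 Antagonist mode: compounds (LOPAC1280, seven 1:5 dilutions) added 30 min before 1 nM hNppC stimulation of hNpr2-HEK293 cGMP-sensor cells; luminescence read before and 20 min after agonist at ambient temperature.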

[13] = target: T1, Tyrosine-protein phosphatase non-receptor type substrate 1 (Homo sapiens) + Leukocyte surface antigen CD47 (Homo sapiens) (UniProt P78324+Q08722); assay: CD47-SIRPalpha protein protein interaction - LANCE assay qHTS validation (AID 1347057; active = well fitted curve in the direction sought with a large enough effect in the signal ratio, with a control signal flat, not every such curve was filed as active; the % refers to the signal ratio; also: series mostly up to about 38 µM)
In short: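 Inhibition of soluble CD47/SIRPalpha ectodomain association by titrated compounds, measured as 665/615 nm time-resolved FRET ratio after sequential 30 min room-temperature incubations.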

[14] = target: T1, Tyrosine-protein phosphatase non-receptor type substrate 1 (Homo sapiens) + Leukocyte surface antigen CD47 (Homo sapiens); assay: CD47-SIRPalpha protein protein interaction - Alpha assay qHTS validation (AID 1347059);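 also: bead proximity luminescence from CD47 binding SIRPalpha after compound preincubation with SIRPalpha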
In short: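 AlphaScreen signal between CD47-His (12.5 nM) and biotin-SIRPalpha (25 nM) soluble extracellular domains, bead-captured via Ni-NTA and streptavidin. Compounds, in 7-point titrations, met SIRPalpha 30 min before CD47; PBS pH 7.4 with 0.05% IGEPAL.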

[15] = Natriuretic polypeptide receptor (hNpr1) antagonism - Pilot counterscreen GloSensor control cell line (AID 1347045; calls by dose curve; also: series mostly up to about 38 µM)
In short: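 HEK293 cGMP-sensor cells; 2% GloSensor reagent 2 h RT; LOPAC compounds in 1:5 titrations 30-50 min; 50 uM SNP 20 min; luminescence pre-read and post-read.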

[16] = target: Parathyroid hormone/parathyroid hormone-related peptide receptor (Homo sapiens) (UniProt Q03431); assay: qHTS for PTHR1 Agonists: Optimization Screen against the NCGC LOPAC library (AID 1347079);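 also: GloSensor cAMP luminescence in HEK-293 GP2 cells expressing human PTHR1 with IBMX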
In short: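 Signal increase flags agonism. GP2 cells, derived from HEK-293, express human PTHR1 and a GloSensor cAMP construct.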

Atrial natriuretic peptide receptor 1 (Homo sapiens), sequence (P16066 whole entry, looked up): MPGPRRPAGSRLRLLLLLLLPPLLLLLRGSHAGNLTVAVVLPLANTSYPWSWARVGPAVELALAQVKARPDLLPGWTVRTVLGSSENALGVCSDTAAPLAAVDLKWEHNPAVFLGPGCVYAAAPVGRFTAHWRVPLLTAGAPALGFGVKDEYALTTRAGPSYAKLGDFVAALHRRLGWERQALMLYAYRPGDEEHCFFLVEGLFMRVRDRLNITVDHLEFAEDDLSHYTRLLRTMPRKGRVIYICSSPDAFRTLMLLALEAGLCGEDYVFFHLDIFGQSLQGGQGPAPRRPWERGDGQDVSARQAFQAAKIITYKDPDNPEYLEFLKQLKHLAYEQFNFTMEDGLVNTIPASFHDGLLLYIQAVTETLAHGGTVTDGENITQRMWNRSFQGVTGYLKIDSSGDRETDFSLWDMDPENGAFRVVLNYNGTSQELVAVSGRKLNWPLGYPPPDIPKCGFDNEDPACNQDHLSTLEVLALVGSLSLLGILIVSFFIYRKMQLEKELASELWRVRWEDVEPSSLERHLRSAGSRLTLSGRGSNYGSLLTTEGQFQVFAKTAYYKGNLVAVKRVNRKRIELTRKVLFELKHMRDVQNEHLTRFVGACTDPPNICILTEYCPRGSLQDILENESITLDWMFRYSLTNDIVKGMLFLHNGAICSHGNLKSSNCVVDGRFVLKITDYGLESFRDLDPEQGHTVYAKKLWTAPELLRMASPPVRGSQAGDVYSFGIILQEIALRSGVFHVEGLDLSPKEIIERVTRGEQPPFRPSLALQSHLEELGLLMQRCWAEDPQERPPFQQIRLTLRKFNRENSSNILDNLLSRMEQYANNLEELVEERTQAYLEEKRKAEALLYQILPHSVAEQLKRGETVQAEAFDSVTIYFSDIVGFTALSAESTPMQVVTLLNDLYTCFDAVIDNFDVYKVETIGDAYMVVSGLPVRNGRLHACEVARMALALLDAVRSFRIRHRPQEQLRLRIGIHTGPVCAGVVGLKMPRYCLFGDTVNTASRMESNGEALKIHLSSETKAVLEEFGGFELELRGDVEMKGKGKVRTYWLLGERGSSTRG
Atrial natriuretic peptide receptor 2 (Homo sapiens), sequence (P20594 whole entry, looked up): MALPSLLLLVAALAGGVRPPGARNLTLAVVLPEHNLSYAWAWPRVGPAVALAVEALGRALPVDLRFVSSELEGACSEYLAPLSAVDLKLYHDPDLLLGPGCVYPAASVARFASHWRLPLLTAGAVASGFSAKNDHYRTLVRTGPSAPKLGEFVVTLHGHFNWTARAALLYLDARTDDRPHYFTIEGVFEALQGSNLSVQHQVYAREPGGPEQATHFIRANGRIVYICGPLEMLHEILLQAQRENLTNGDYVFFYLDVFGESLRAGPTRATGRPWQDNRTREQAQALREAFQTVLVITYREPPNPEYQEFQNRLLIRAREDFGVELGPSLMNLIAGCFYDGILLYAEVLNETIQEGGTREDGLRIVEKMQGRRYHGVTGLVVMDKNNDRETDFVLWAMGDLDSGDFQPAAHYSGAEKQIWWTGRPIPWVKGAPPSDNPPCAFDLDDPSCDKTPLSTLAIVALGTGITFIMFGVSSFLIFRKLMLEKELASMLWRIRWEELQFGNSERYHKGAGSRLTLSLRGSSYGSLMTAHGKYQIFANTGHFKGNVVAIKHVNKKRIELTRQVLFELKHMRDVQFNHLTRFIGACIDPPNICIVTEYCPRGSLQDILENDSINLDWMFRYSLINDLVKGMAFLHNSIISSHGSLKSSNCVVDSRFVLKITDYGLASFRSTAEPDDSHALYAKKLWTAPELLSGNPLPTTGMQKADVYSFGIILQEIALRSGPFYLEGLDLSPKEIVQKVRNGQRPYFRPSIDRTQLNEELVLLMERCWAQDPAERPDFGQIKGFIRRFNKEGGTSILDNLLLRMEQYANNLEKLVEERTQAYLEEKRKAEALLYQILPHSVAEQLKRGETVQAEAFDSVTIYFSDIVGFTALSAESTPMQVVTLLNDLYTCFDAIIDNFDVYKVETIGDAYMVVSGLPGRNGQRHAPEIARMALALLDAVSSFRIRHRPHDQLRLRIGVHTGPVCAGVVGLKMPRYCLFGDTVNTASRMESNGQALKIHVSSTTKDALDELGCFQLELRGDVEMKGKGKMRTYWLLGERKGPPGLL
T1 sequence (P78324 whole entry, looked up, the tested form may be a part): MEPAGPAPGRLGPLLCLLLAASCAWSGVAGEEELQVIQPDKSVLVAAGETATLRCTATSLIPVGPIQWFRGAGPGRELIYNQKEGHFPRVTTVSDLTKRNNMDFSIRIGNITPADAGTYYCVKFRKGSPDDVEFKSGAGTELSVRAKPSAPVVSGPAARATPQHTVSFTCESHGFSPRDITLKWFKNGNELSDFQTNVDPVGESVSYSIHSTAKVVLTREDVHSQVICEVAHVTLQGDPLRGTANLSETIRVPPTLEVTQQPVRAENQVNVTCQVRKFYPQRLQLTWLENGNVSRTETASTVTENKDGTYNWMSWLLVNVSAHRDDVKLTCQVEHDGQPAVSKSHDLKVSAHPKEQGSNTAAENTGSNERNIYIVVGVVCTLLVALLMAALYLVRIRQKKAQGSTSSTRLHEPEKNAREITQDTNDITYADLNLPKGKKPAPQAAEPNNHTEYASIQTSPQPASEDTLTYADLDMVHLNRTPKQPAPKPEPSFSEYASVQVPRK
T1 sequence (Q08722 whole entry, looked up, the tested form may be a part): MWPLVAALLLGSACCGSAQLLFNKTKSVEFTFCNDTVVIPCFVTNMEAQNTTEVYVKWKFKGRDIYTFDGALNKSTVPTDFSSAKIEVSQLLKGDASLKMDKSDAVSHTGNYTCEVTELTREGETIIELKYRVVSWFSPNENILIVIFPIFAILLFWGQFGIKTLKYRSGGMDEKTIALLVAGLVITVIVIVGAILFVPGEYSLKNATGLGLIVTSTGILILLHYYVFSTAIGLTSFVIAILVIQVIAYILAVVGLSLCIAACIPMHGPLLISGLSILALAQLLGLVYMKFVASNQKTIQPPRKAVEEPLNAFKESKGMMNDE
Parathyroid hormone/parathyroid hormone-related peptide receptor (Homo sapiens), sequence (Q03431 whole entry, looked up): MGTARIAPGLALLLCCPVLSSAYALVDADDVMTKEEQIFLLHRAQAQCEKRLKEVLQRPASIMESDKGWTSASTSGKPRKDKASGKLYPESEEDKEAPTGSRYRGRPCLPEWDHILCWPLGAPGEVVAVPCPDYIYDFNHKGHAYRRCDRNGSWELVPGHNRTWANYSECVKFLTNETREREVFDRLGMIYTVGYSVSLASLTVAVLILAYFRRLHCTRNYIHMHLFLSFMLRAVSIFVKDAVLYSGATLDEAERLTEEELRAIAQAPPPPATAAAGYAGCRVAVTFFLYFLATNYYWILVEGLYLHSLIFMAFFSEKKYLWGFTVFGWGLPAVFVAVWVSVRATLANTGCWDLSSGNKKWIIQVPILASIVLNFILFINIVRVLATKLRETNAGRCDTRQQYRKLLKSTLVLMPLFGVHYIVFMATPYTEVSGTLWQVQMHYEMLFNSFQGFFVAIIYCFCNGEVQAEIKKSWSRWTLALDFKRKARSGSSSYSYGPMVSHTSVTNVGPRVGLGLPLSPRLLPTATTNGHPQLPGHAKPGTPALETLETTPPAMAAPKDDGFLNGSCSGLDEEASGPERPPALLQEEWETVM

Cc1cc2nc3c(=O)[nH]c(=O)nc-3n(C[C@H](O)[C@H](O)[C@H](O)CO)c2cc1C
Potency [1]: inactive | Potency [2]: inactive | Potency [3]: inactive | Potency [4]: inactive | Potency [5]: inactive | Potency [6]: inactive

NC(=O)NNc1ccccc1
Potency [1]: inactive | Potency [2]: inactive | Potency [3]: inactive | Potency [7]: inactive | Potency [8]: inactive | Potency [4]: inactive | Potency [5]: inactive | Potency [6]: inactive

CC(O)COc1ccccc1 (configuration not stated)
Potency [1]: inactive | Potency [2]: inactive | Potency [3]: inactive | Potency [5]: inactive | Potency [6]: inactive

O=C1O[C@H](CO)[C@@H](O)[C@H](O)[C@H]1O
Potency [1]: inactive | Potency [2]: inactive | Potency [3]: inactive | Potency [7]: inactive | Potency [4]: inactive | Potency [5]: inactive | Potency [6]: inactive

CCOC(=O)[C@H](CCc1ccccc1)N[C@@H](C)C(=O)N1C(=O)N(C)C[C@H]1C(=O)O
Potency [1]: inactive | Potency [2]: inactive | Potency [3]: inactive | Potency [7]: inactive | Potency [8]: inactive | Potency [9]: inactive | Potency [4]: inactive | Potency [5]: inactive | Potency [6]: inactive

NC(=O)N/N=C/c1ccc([N+](=O)[O-])o1
Potency [2]: inactive | Potency [3]: inactive | Potency [10]: inactive | Potency [8]: 48.6 µM (active) | Potency [9]: inactive | Potency [5]: inactive | Potency [6]: inactive

COCCOC(=O)C1=C(C)NC(C)=C(C(=O)OC/C=C/c2ccccc2)C1c1cccc([N+](=O)[O-])c1 (configuration not stated)
outcome [11]: inactive | Potency [12]: inactive | outcome [13]: inactive | Potency [3]: inactive | Potency [10]: inactive

CC(CN1c2ccccc2Sc2ccccc21)N(C)C (configuration not stated)
outcome [11]: inactive | Potency [12]: inactive | Potency [2]: inactive | outcome [13]: inactive | outcome [14]: inactive | Potency [3]: inactive | Potency [10]: inactive | Potency [7]: inactive | Potency [8]: inactive | Potency [9]: inactive | Potency [4]: inactive | Potency [5]: inactive | Potency [6]: inactive

CN(C)CCCN1c2ccccc2Sc2ccc(Cl)cc21
outcome [15]: inactive | outcome [11]: inactive | Potency [12]: 14.7 µM (active) | Potency [2]: 7.08 µM (active) | outcome [13]: inactive | Potency [8]: 21.1 µM (active) | Potency [6]: inactive

CN(C)CCOC(C)(c1ccccc1)c1ccccn1 (configuration not stated)
outcome [15]: inactive | outcome [11]: inactive | Potency [12]: inactive | Potency [2]: inactive | outcome [13]: inactive | outcome [14]: inactive | Potency [3]: inactive | Potency [10]: inactive | Potency [7]: inactive | Potency [9]: inactive | Potency [4]: inactive | Potency [5]: inactive | Potency [6]: inactive

CC(C)NC[C@H](O)c1ccc(O)c(O)c1
outcome [15]: inactive | outcome [11]: inactive | Potency [12]: inactive | Potency [2]: inactive | outcome [13]: inactive | outcome [14]: inactive

Cc1c(O)cccc1C(=O)N[C@@H](CSc1ccccc1)[C@H](O)CN1C[C@H]2CCCC[C@H]2C[C@H]1C(=O)NC(C)(C)C
Potency [2]: inactive | outcome [13]: inactive | outcome [14]: inactive | Potency [7]: 21.1 µM (active) | Potency [9]: 26.6 µM (active) | Potency [6]: 21.1 µM (active)

COC(=O)C1=C(C)NC(C)=C(C(=O)OC)C1c1ccccc1[N+](=O)[O-]
outcome [11]: inactive | Potency [12]: 13.1 µM (active) | Potency [2]: inactive | outcome [13]: inactive | Potency [16]: inactive | Potency [3]: inactive | Potency [7]: inactive | Potency [8]: inactive | Potency [4]: inactive | Potency [6]: inactive

O=Cc1ccccc1C=O
Potency [2]: inactive | Potency [3]: inactive | Potency [10]: inactive | Potency [7]: inactive | Potency [4]: inactive | Potency [5]: inactive | Potency [6]: inactive

O=C1NC(=O)[C@@]2(CCOc3ccc(F)cc32)N1
Potency [2]: inactive | outcome [13]: inactive | outcome [14]: inactive | Potency [3]: inactive | Potency [10]: inactive | Potency [7]: inactive | Potency [9]: inactive | Potency [4]: inactive | Potency [5]: inactive | Potency [6]: inactive

CC1=C(/C=C/C(C)=C/C=C/C(C)=C/C(=O)O)C(C)(C)CCC1
outcome [11]: inactive | Potency [12]: inactive | Potency [2]: inactive | outcome [13]: inactive | outcome [14]: inactive | Potency [3]: inactive | Potency [10]: inactive | Potency [7]: inactive | Potency [8]: inactive | Potency [4]: inactive | Potency [5]: inactive | Potency [6]: inactive

CCN(CC)C(C)CN1c2ccccc2Sc2ccccc21 (configuration not stated)
outcome [15]: inactive | outcome [11]: inactive | Potency [12]: inactive | Potency [2]: inactive | outcome [13]: inactive | outcome [14]: inactive | Potency [3]: inactive | Potency [7]: inactive | Potency [8]: inactive | Potency [4]: inactive | Potency [5]: inactive | Potency [6]: inactive

C[C@](N)(Cc1ccc(O)cc1)C(=O)O
outcome [15]: inactive | outcome [11]: inactive | Potency [12]: inactive | Potency [2]: inactive | outcome [13]: inactive | outcome [14]: inactive | activity change, negative = cytotoxic [3]: 12.9% [at 4.81 µM] | activity change, negative = cytotoxic [7]: 11.8% [at 4.84 µM] | Potency [9]: 0.001 µM (active) | activity change, negative = cytotoxic [4]: 0.899% [at 6.03 µM] | activity change, negative = cytotoxic [5]: 16.2% [at 4.84 µM] | activity change, negative = cytotoxic [6]: 7.56% [at 4.84 µM]

CNCC(O)c1ccc(O)c(O)c1 (configuration not stated)
outcome [15]: inactive | outcome [11]: inactive | Potency [12]: inactive | Potency [2]: inactive | outcome [13]: inactive | outcome [14]: inactive | Potency [3]: inactive | Potency [10]: inactive | Potency [7]: inactive | Potency [4]: inactive | Potency [5]: inactive | Potency [6]: inactive
